Rows were chosen to be rich in hits. Some 0.73% of all compounds tested hit in one or more screens of this group.
BH1578 lux ind: inducers of Vibrio cholerae quorum light production without autoinducers, primary screen, BH1578 luxS cqsA deficient, single point; activation, % at 18.7 µM; 0.16% of 350,000 active; V. cholerae BH1578 lux reporter, luminescence, 6 h; AID 588436, 2011; in the data active = activation mostly above about 9.7%, no sharp cut-off
BioA inh: M. tuberculosis BioA enzyme inhibitors, primary screen, biochemical, plate reader, single point, HTS. inhibition, % at 9.99 µM. 0.096% of 360,000 active. purified M. tuberculosis BioA enzyme. 7,8-diaminopelargonic acid synthase BioA (Mycobacterium tuberculosis). AID 602481, 2012; in the data active = inhibition above about 40%
VHR inh abs: VHR1 phosphatase inhibitors, primary screen, biochemical, absorbance, uHTS | Dual specificity protein phosphatase 3 (Homo sapiens), P51452 | 0.52% of 290,000 active | AID 1654, 2009 | recombinant VHR phosphatase, pNPP absorbance | inhibition, % at 13.3 µM; in the data active = inhibition above about 50%
Target sequence (P51452 whole entry, looked up): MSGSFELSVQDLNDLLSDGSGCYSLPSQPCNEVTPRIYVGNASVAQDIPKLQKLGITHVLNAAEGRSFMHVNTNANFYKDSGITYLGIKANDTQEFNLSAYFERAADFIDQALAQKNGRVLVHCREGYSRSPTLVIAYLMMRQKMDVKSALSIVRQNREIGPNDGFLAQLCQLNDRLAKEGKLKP
Yp Topo-I inh: Yersinia pestis topoisomerase I inhibitors, primary screen, biochemical, cleavage product accumulation, plate reader, single point. DNA topoisomerase I (Yersinia pestis CO92). Y. pestis Topo-I cleavage product accumulation. activity, % at 10 µM. 0.064% of 360,000 active; in the data active = activity above about 50%, passing the limit was not always enough
TcdB GH inh: TcdB glycohydrolase inhibitors, primary screen, biochemical, single point, plate reader. Toxin B (Clostridioides difficile), P18177. AID 652162, 2013. 0.24% of 350,000 active. TcdB glycohydrolase enzymatic assay. inhibition, % at 9.99 µM; in the data active = inhibition above about 10%
An asterisk follows results filed as active; i = inactive; ? = inconclusive; . = not tested or not shown.

SMILES	BH1578 lux ind	BioA inh	VHR inh abs	Yp Topo-I inh	TcdB GH inh
O=c1oc2ccccc2c2c1SC(C(F)(F)F)C2 (stereo not drawn)	8	-3	56*	12	.
O=C1NC(Cc2ccccc2)c2nc3cc(F)ccc3c(=O)n2-c2cc3ccccc3cc21 (stereo not drawn)	2	-1	.	?	0
Cn1c(SCC(=O)NNC(=O)Cc2ccccc2)nnc1-c1ccccc1	31*	.	6	-2	.
O=C1OCC/C1=C\c1ccc(O)cc1	i	0	49	0	21*
CNC[C@@H]1Oc2ncc(-c3ccccc3C)cc2C(=O)N([C@H](C)CO)C[C@H]1C	.	-2	.	.	1
COc1ccc(CN(C)c2ncnc(N)n2)cc1	17*	-1	43	-2	.
COc1ccc(OC)c(S(=O)(=O)N(C)CC(=O)N2CCCCC2)c1	0	-2	53*	10	1
CCC(=O)Nc1ccc2c(c1)C(=O)N(C)C[C@H](OC)[C@@H](C)CN(C(=O)NC(C)C)[C@@H](C)CO2	.	-1	.	.	0
CCOC(=O)Cc1csc(NC(=O)CSc2nnc(-c3ccncc3)o2)n1	0	.	53*	-1	1
COc1cccc(C2CC(c3cccs3)=NN2C(=O)CSC2=NN3CCCC(=O)N=C3S2)c1OC (stereo not drawn)	-1	-1	53*	21	2
C[C@@H]1CN([C@@H](C)CO)C(=O)c2cccc(NS(=O)(=O)c3ccccc3)c2O[C@@H]1CN(C)Cc1ccc(C(F)(F)F)cc1	.	1	.	.	2
C[C@H]1CCCCO[C@@H](CN(C)C(=O)c2ccccc2)[C@@H](C)CN([C@@H](C)CO)C(=O)c2cc(NS(=O)(=O)c3ccc(Cl)cc3)ccc2O1	.	-1	.	.	0
Cc1cc(C(=O)OCC(=O)Nc2cc(Cl)ccc2C)c(C)o1	12	1	.	8	-1
CCN1[C@@H]2c3ccc(-c4ccncc4)c(=O)n3C[C@H]1[C@H](CO)[C@H]2C(=O)NCc1ccccc1	.	0	.	.	-6
Cc1cc(N/N=C/c2ccncc2)nc2ccccc12	0	.	32	8	12*
Cc1cccc(N(C)S(=O)(=O)c2c(C)[nH]c(C)c2C(=O)N2CCCC2)c1	i	2	54*	2	2
O=C(Nc1nnc(-c2ccco2)o1)C1CC1	0	0	2	-2	10*
C[C@@H]1CN([C@@H](C)CO)C(=O)Cc2cc(NC(=O)NC3CCCCC3)ccc2O[C@H]1CN(C)C(=O)Nc1cccc2ccccc12	.	0	.	.	1
CN1CCN(c2nc(-c3ccccc3)c3cc(Cl)ccc3n2)CC1	-2	-1	18	-1	.
COc1ccc(-c2n[nH]c3c2C(c2ccc(OC)c(OC)c2)N(c2ccccc2)C3=O)cc1 (stereo not drawn)	0	65*	4	3	.
COc1ccc(C(=O)Nc2ccc3c(c2)C(=O)N(C)[C@@H]2CC[C@H](CC(=O)NCC4CC4)O[C@@H]2CO3)cc1	.	-7	.	.	15*
CNC[C@H]1Oc2ccc(NC(=O)NC(C)C)cc2C(=O)N([C@@H](C)CO)C[C@H]1C	.	-1	.	.	0
CCOC(=O)Cc1cc(=O)n2[nH]c(-c3ccccc3)cc2n1	-6	0	9	-9	2
COc1cc(C)c(Br)cc1S(=O)(=O)NCc1ccncc1	0	.	-7	21	2
Cc1n[nH]c(C)c1N1C(=O)c2cccc3cc(Br)cc(c23)C1=O	-1	58*	-10	8	.
SMILES	BH1578 lux ind	BioA inh	VHR inh abs	Yp Topo-I inh	TcdB GH inh
Cc1ccc(S(=O)(=O)NC2=C(N3CCN(c4ccccc4F)CC3)C(=O)c3ccccc3C2=O)cc1	i	2	34	-6	-1
Cc1ccc(C(=O)OCC(=O)NCc2ccccc2)s1	0	-1	.	5	0
Cc1ccc(Cc2c(-c3ccc(Cl)cc3)nc3ccc(Cl)cn23)cc1	-1	-1	.	20	-2
CN1c2ccc(-c3cccc(C#N)c3)cc2[C@@H]2[C@@H](CCN2C(=O)C2CCCCC2)[C@@H]1CO	.	.	.	.	0
O=C(Nc1ccc(NC(=O)C2CCCCC2)nc1)c1ccccn1	i	0	57*	-4	0
COc1ccc2c3c(n(C)c2c1)[C@@H](CO)N(Cc1ccccc1)CC31CN(C(=O)Nc2cccc(F)c2)C1	.	.	.	.	1
CC(C)[C@H](NC(=O)Cc1ccccc1)C(=O)OCc1cc(=O)n2c(n1)sc1ccccc12	0	.	54*	10	-1
NNC(=O)c1sc(-c2ccc(Cl)cc2)cc1N	i	-2	51*	2	0
Cc1cc(C)nc(NS(=O)(=O)c2ccc(NC(=O)c3cc(-c4ccccc4)nc4ccccc34)cc2)n1	i	0	12	10	1
C[C@@H]1CN([C@H](C)CO)C(=O)c2cc(NC(=O)Nc3cccc4ccccc34)ccc2O[C@H]1CN(C)S(=O)(=O)c1cccs1	.	-1	.	.	-1
CCNC(=O)C[C@H]1CC[C@H]2[C@@H](COc3ccc(NC(=O)Nc4c(C)noc4C)cc3C(=O)N2C)O1	.	-4	.	.	0
O=C(C[C@H]1CC[C@H](NC(=O)Nc2cc(F)ccc2F)[C@@H](CO)O1)NCc1ccccn1	.	0	.	.	0
CN1C(=O)c2cc(NC(=O)NC3CCCC3)ccc2OC[C@@H]2O[C@H](CC(=O)NCC3CC3)CC[C@@H]21	.	-1	.	.	1
CC(C)CC(NC(=O)C(CC(C)C)NC(=O)OC(C)(C)C)C(=O)O (stereo not drawn)	-2	-1	-28	3	.
CCCNC(=O)Nc1ccc2c(c1)C(=O)N(C)[C@@H]1CC[C@H](CC(=O)NCC3CCCCC3)O[C@H]1CO2	.	0	.	.	0
COc1ccc(NC(=O)CN2CCN(c3nc(-c4ccc(F)cc4)cs3)CC2)c(OC)c1	0	.	24	54*	1
CC(=O)Nc1ccc(O)cc1	-1	0	.	0	25*
Cc1scc(C(=O)N2CCN(c3ccc(Cl)cc3)CC2)c1C	i	-1	5	35	11*
Cc1ccc(-c2nc3sc4c(c3c(=O)n2N)CC(C)(C)OC4)cc1	17*	2	2	-6	.
Cn1c(SCC(=O)Nc2ccccc2F)nnc1-c1cccs1	0	.	54*	-1	0
CCCOc1ccc(C2=CC(=O)C[C@H](c3ccc(OC)cc3)C2)cc1	i	0	.	60*	0
C[C@@H]1CN([C@H](C)CO)S(=O)(=O)c2ccc(C#CC3CC3)cc2O[C@@H]1CN(C)C(=O)c1cccnc1	.	0	.	.	0
CCNC(=O)C[C@H]1CC[C@H](NC(=O)C2CCC2)[C@H](CO)O1	.	4	.	.	0
ONC(=Nc1ccccc1Cl)c1ccccc1Cl	2	2	-5	1	17*
CCOC(=O)/C(=N\Nc1ccccc1)N1CC1	0	.	-2	5	1

Screening results from PubChem.
